In PubChem BioAssay AID1159580 (chemical genetic matrix, 2015):
Where “and” joins values, the source holds several entries; their conditions need not be identical. Identical values can stand only once. Among all 5,500 compounds or so, about 2,000 (36%) were called active. About 18% were inconclusive and are not listed. Cut-off read from the data, not from the text of the source: active = normalized growth mostly below about 0.91 (no sharp cut-off); inconclusive = no clear call, values can overlap the other calls; inactive = mostly above about 0.92. This is one part of the list.

Test: chemical genetic growth profiling, strain panel (AID 1159580);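 note: tested at 20 µM; growth read once vehicle control cultures reached saturation at 30 °C; 1 = growth at the plate median or of vehicle wells; lower values mean less growth of the strain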
Conditions: S. cerevisiae deletion strains, growth OD

Measured: normalized growth

CCCOc1ccc2nc(NC(=O)OC)[nH]c2c1
active: locus YEL003W, strain gim4, stronger effect = lower value 0.841
inactive: locus YAL021C, strain ccr4, stronger effect = lower value 1.03 | locus YAL026C, strain drs2, stronger effect = lower value 1.02 | locus YAL030W, strain snc1, stronger effect = lower value 1.02 | locus YBL061C, strain skt5, stronger effect = lower value 1.01 | locus YBR009C, strain hhf1, stronger effect = lower value 1.01 | locus YBR021W, strain FUR4, stronger effect = lower value 1.01 | locus YBR023C, strain chs3, stronger effect = lower value 1.02 | locus YBR171W, strain sec66, stronger effect = lower value 1.02 | locus YBR229C, strain ROT2, stronger effect = lower value 0.992 | locus YBR231C, strain swc5, stronger effect = lower value 1.01 | locus YBR279W, strain paf1, stronger effect = lower value 1.02 | locus YCL011C, strain gbp2, stronger effect = lower value 1.01 | locus YCL016C, strain dcc1, stronger effect = lower value 1.02 | locus YCL029C, strain bik1, stronger effect = lower value 0.974 | locus YCL061C, strain MRC1, stronger effect = lower value 1.01 | locus YCL069W, strain vba3, stronger effect = lower value 1.02 | locus YCR088W, strain abp1, stronger effect = lower value 1.02 | locus YDL005C, strain med2, stronger effect = lower value 1.02 | locus YDL035C, strain GPR1, stronger effect = lower value 1.01 | locus YDL040C, strain nat1, stronger effect = lower value 1.02 | locus YDL074C, strain BRE1, stronger effect = lower value 1.02 | locus YDL101C, strain DUN1, stronger effect = lower value 0.997 | locus YDL134C, strain PPH21, stronger effect = lower value 0.982 | locus YDL185W, strain tfp1, stronger effect = lower value 0.976 | locus YDL192W, strain arf1, stronger effect = lower value 0.97 | locus YDR001C, strain nth1, stronger effect = lower value 1.02 | locus YDR069C, strain doa4, stronger effect = lower value 1.01 | locus YDR101C, strain arx1, stronger effect = lower value 1.01 | locus YDR137W, strain rgp1, stronger effect = lower value 0.951 | locus YDR150W, strain NUM1, stronger effect = lower value 0.996 | locus YDR159W, strain sac3, stronger effect = lower value 1.01 | locus YDR162C, strain NBP2, stronger effect = lower value 0.983 | locus YDR195W, strain ref2 1.04 | locus YDR297W, strain sur2, stronger effect = lower value 1.02 | locus YDR318W, strain mcm21, stronger effect = lower value 0.977 | locus YDR334W, strain swr1, stronger effect = lower value 1.01 | locus YDR335W, strain msn5, stronger effect = lower value 1.02 | locus YDR388W, stronger effect = lower value 0.981 | locus YDR392W, strain spt3, stronger effect = lower value 0.99 | locus YDR502C, strain sam2, stronger effect = lower value 0.983 | locus YEL037C, strain rad23, stronger effect = lower value 1.01 | locus YEL061C, strain CIN8 (second series), stronger effect = lower value 1.02 | locus YEL061C, strain CIN8, stronger effect = lower value 0.999 | locus YER015W, strain faa2, stronger effect = lower value 1 | locus YER016W, strain bim1, stronger effect = lower value 1.02 | locus YER110C, stronger effect = lower value 0.968 | locus YER111C, strain swi4, stronger effect = lower value 1.01 | locus YER155C, strain BEM2 (second series), stronger effect = lower value 1.02 | locus YER155C, strain BEM2, stronger effect = lower value 0.992 | locus YER167W, strain BCK2, stronger effect = lower value 0.988 | locus YFR010W, strain ubp6, stronger effect = lower value 1.02 | locus YGL078C, strain dbp3, stronger effect = lower value 0.982 | locus YGL086W, strain mad1, stronger effect = lower value 0.989 | locus YGL167C, strain pmr1, stronger effect = lower value 1.01 | locus YGL173C, strain kem1, stronger effect = lower value 1.02 | locus YGL227W, strain vid30, stronger effect = lower value 1.02 | locus YGL240W, strain doc1, stronger effect = lower value 1 | locus YGL248W, strain PDE1, stronger effect = lower value 0.986 | locus YGL253W, strain hxk2, stronger effect = lower value 1.01 | locus YGR078C, strain PAC10, stronger effect = lower value 0.856 | locus YGR135W, strain pre9, stronger effect = lower value 0.953 | locus YGR229C, strain SMI1, stronger effect = lower value 0.983 | locus YGR252W, strain gcn5, stronger effect = lower value 0.956 | locus YHR013C, strain ard1, stronger effect = lower value 1.01 | locus YHR027C, strain rpn1, stronger effect = lower value 1.01 | locus YHR030C, strain SLT2, stronger effect = lower value 0.988 and 1.02 | locus YHR079C, strain IRE1 (second series), stronger effect = lower value 0.986 | locus YHR079C, strain IRE1, stronger effect = lower value 1.02 | locus YHR094C, strain hxt1, stronger effect = lower value 0.982 | locus YHR129C, strain ARP1, stronger effect = lower value 0.989 | locus YHR142W, strain chs7, stronger effect = lower value 1.03 | locus YHR200W, strain rpn10, stronger effect = lower value 0.98 | locus YIL066C, strain RNR3, stronger effect = lower value 0.996 | locus YIL073C, strain SPO22, stronger effect = lower value 0.964 | locus YIL125W, strain kgd1, stronger effect = lower value 0.993 | locus YIR030C, strain dcg1, stronger effect = lower value 0.983 | locus YJL092W, strain hpr5, stronger effect = lower value 1.01 | locus YJL095W, strain BCK1 (second series), stronger effect = lower value 1.02 | locus YJL095W, strain BCK1, stronger effect = lower value 1.01 and 1.06 | locus YJL115W, strain asf1, stronger effect = lower value 1 | locus YJL129C, strain trk1, stronger effect = lower value 1.03 | locus YJL134W, strain LCB3, stronger effect = lower value 0.995 | locus YJL154C, strain vps35, stronger effect = lower value 1.02 | locus YJL164C, strain tpk1, stronger effect = lower value 1.02 | locus YJL166W, strain qcr8, stronger effect = lower value 1.02 | locus YJL168C, strain set2, stronger effect = lower value 0.994 | locus YJL187C, strain SWE1 (second series), stronger effect = lower value 1.01 | locus YJL187C, strain SWE1, stronger effect = lower value 1.01 | locus YJR043C, strain POL32, stronger effect = lower value 0.991 | locus YJR066W, strain TOR1, stronger effect = lower value 0.94
